The results in this text go back to PubChem BioAssay AID571 (The Scripps Research Institute Molecular Screening Center, 2007).

The whole screen tested about 65,000 compounds, of which about 640 (0.98%) were called active. What follows is part of a selection rich in actives, with near analogues and random picks from the rest. Unmarked numbers belong to inactive results.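 How the source made its calls: active means inhibition above a set limit, the mean inhibition across every tested compound plus 3 SD (cut at about 29% in these data); inactive means the rest.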

The term inhibition denotes the relative decrease from the control value, in per cent.

For this experiment, the target named is 5-hydroxytryptamine receptor 1E (Homo sapiens) (UniProt P28566). The experiment is described as follows: blockade of human serotonin 5HT1E receptor – cell-based, HTS, primary screen (AID 571).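 Further: signal is the 460 over 535 nm emission ratio of beta-lactamase substrate; 0% = agonist plus DMSO wells and 100% = wells without agonist.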 The note with it: CHO 5-HT1E Ga15 NFAT-bla reporter, FRET, antagonist; at 6 µM; stronger effect = higher value.
Chain of 5-hydroxytryptamine receptor 1E (Homo sapiens) (P28566 whole entry, looked up): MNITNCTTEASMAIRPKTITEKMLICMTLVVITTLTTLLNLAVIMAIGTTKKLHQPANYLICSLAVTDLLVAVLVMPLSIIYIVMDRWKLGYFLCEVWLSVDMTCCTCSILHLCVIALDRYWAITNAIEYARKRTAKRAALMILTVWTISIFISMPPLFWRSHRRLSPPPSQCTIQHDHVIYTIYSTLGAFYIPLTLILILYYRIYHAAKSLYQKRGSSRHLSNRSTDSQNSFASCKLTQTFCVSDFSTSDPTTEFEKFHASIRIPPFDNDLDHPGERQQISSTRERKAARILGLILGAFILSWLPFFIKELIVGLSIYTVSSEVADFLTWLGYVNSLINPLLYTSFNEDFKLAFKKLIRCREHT
With `CCC(=O)Nc1ccc(C(=O)CSc2nnc(CNc3ccc(Cl)cc3)o2)cc1OC`, the inhibition was 1.52%. For `CC1CCCC(NC(=O)CSc2nccn2C)C1C` (configuration not stated) the value was 2.04%; for `Cc1ccccc1-n1c(SCC(=O)NCc2cccs2)nnc1-c1ccncc1`, -6.81%; for `Cc1ccc2c(c1)N(CCCC(=O)NCc1cccnc1)C(=O)CO2`, 10.1%. `NC(=O)CSc1oc(-c2cccs2)nc1S(=O)(=O)c1ccccc1`: the inhibition was 1.39%.

Consider `CCCCCCC(=O)N(O)C1CC(=O)N(c2ccccc2)C1=O` (configuration not stated), for which the inhibition was 29% (active). For `CCN1CCN(C(=O)c2ccccc2N(C)S(=O)(=O)c2ccc(C)cc2)CC1` the value was -11.1%; for `CC(NC(=O)c1ccco1)C(=O)Nc1nc(-c2ccccn2)cs1` (configuration not stated), -4.44%; for `O=C(CNS(=O)(=O)c1cccc(C(F)(F)F)c1)Nc1ccccc1F`, -3.72%. `CCOC(=O)N1CCN(S(=O)(=O)c2ccc(C(=O)Nc3ccc(F)cc3F)cc2)CC1`: the inhibition is 38.3% (active). Turning to `COc1cc2c(cc1OC)C(c1ccc(C)o1)CC(=O)N2` (configuration not stated), the inhibition is 11.3%. For `COC(=O)CNS(=O)(=O)c1ccc(Cc2ccc(S(=O)(=O)NCC(=O)OC)cc2)cc1` the value was 3.6%; for `O=C(c1cnn2ccccc12)N1CCc2ccccc21`, -4.32%. For `COc1c(C)cccc1C(=O)Nc1cc(Cl)ccc1N1CCOCC1` the value was 0.53%. For `COC(=O)Nc1nc2ccc(Sc3ccccc3)cc2[nH]1` the value was 65.7% (active); for `COc1ccc(CCn2c(NCCCN3CCOCC3)nc3c2c(=O)[nH]c(=O)n3C)cc1`, -6.49%.

For the molecule `CCCCC(=O)Nc1ccc2c(c1)C(=O)NC2=O`, the inhibition is 44% (active). For `COC(=O)c1ccccc1NC(=O)Cn1nc(C(F)(F)F)c2c1CCC2` the value was -3.25%; for `COc1ccc(Br)cc1S(=O)(=O)N1CCN=C1C`, -3.84%; for `CCCc1nc2ccccc2c(C(=O)OCc2nnc(-c3cc(OC)c(OC)c(OC)c3)o2)c1CC`, 23%. With `Cc1ccc(SCc2cc(=O)[nH]c(N3CCCCC3)n2)cc1`, the inhibition was 2.38%. For `CCn1c(SCC(=O)c2ccc(Cl)s2)nnc1-c1cccs1` the value was 3.04%. For `O=C(Cn1nnc2ccccc2c1=O)Nc1cc(C(F)(F)F)ccc1N1CCOCC1` the value was 5.96%.

With `O=S(N1CCCCCC1)C12CC3CC(CC(C3)C1)C2` (configuration not stated), the inhibition is -12.6%. As to `COc1cccc(-c2cc3nc4c(c(N5CCC6(CC5)OCCO6)n3n2)CCCC4)c1`, the inhibition is 28.7% (active). Turning to `Cn1nc(-c2ccc(N3CCOCC3)c(NC(=O)c3ccccc3)c2)c2ccccc2c1=O`, the inhibition was 29.7% (active). For `COc1ccc(-c2c3c(=O)n(C)c(=O)n(C)c3cn2-c2cccc(OC)c2)cc1` the value was 6.73%; for `Cc1cccc(-n2c(O)c(C=Nc3ccccc3N)c(=O)[nH]c2=O)c1`, -5.35%. For `COc1cccc(-c2nc(S(=O)(=O)c3ccccc3)c(N3CCOCC3)o2)c1` the value was 19.7%. For `Cn1c(C(=O)NCCCN2CCN(c3cccc(Cl)c3)CC2)cc2c(=O)n(C)c3ccccc3c21` the value was 28.9% (active); for `Nc1ccc(SCCN2C(=O)c3ccccc3C2=O)cc1`, -1.04%; for `Cc1ccc(NC(=O)N2CCC(C(=O)NCc3ccc(F)cc3)CC2)cc1`, -1.42%. For `COc1ccc(N(CC(=O)NC2CCCCCCC2)S(=O)(=O)c2c(C)nn(C)c2C)cc1`, the inhibition was -13.7%. For `CCc1nc(N2CCN(c3nc(C)cc(C)n3)CC2)c2oc3ccccc3c2n1` the value was 4.92%; for `O=C(CCSCCc1ccccn1)Nc1nccs1`, -8.42%.

With `Cc1cccc(Cn2c(SCCO)nc3c2c(=O)n(C)c(=O)n3C)c1`, the inhibition was -1.41%. For `CSc1sc(C)cc1C1C(C#N)=C(N)N(c2cccnc2)C2=C1C(=O)CCC2` (configuration not stated) the value was 24.6%; for `CC(=O)C1C(c2ccc(Cl)cc2)NC(=O)NC1(O)C(F)(F)F` (configuration not stated), 6.15%; for `Cc1nnc2sc(-c3ccco3)nn12`, -3.05%.

In the case of `CCC1(C)Cc2c(sc3nc4n(c(=O)c23)CCCS4)CO1` (configuration not stated), the inhibition was 7.47%. For `O=C(CSc1nnc(-c2c[nH]c3ccccc23)n1-c1ccc(F)cc1)NCc1ccco1` the value was 6.88%; for `CC[C@]1(O)C[C@@H]2CN(CCc3c([nH]c4ccccc34)[C@@](C(=O)OC)(c3cc4c(cc3OC)N(C)[C@H]3[C@@](O)(C(=O)OC)[C@H](OC(C)=O)[C@]5(CC)C=CCN6CC[C@]43[C@@H]65)C2)C1`, 73.5% (active). On to `O=C(CN1CCN(S(=O)(=O)/C=C/c2ccccc2)CC1)NC(=O)NCc1ccco1`, for which the inhibition is 4.51%. For `c1cnn(-c2cc(N3CCOCC3)ncn2)c1` the value was -8.12%; for `c1ccc(-c2oc3ncnc(N4CCOCC4)c3c2-c2ccccc2)cc1`, -16.4%.

As to `CCN1CCCC1CNc1ncnc2c1[nH]c1ccc(F)cc12` (configuration not stated), the inhibition is -8.46%. For `FC(F)Oc1ccccc1C1CC(c2ccc(Br)s2)Nc2ncnn21` (configuration not stated) the value was 12%.
